We go through 97 molecules from PubChem BioAssay AID1918 (Vanderbilt High Throughput Screening Facility, 2009).

Molecules are shown by their SMILES. Screen size: about 130,000 compounds; about 2,500 (1.9%) were called active.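 Rule for the calls: active = signal ratio slope over the read window, or its plate-corrected B-score, at least 3 SD from the plate mean, either direction; inactive = the rest.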 This excerpt belongs to a sample that is enriched for actives.

In this test the target is ATP-sensitive inward rectifier potassium channel 1 (Homo sapiens) (UniProt P48048). Description: Kir1.1 channel activity modulation, library screen – cell-based, thallium flux, MLSMR library, primary screen (AID 1918).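 Note: B-score of the F/F0 ratio slope over 7 to 12 s after thallium.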 The conditions noted are these: Tet-inducible ROMK, thallium flux fluorescence; at 10 µM; actives lie on both sides.
Sequence of ATP-sensitive inward rectifier potassium channel 1 (Homo sapiens) (P48048 whole entry, looked up): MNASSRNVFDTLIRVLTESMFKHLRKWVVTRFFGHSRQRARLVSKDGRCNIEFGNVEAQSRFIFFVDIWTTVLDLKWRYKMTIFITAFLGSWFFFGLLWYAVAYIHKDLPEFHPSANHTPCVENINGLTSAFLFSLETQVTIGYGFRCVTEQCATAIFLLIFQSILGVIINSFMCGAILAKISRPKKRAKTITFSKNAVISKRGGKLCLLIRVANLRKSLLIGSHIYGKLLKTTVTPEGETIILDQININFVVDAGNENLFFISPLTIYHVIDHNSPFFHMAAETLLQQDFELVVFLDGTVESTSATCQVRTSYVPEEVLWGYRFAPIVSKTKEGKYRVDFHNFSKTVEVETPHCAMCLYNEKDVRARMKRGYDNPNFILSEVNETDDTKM
Regarding `C/C(=N\N1CCN(Cc2ccc(C)cc2)CC1)c1ccco1`, the B-score was -0.228 (inactive).

Take `COC(=O)c1ccccc1NC(=O)C1CCN(S(=O)(=O)c2cc(OC)ccc2OC)CC1`: the B-score was 2.29 (active).

As for `CN(C)/C=C(/C(=O)c1ccccc1)S(=O)(=O)c1ccc(Cl)cc1`, the B-score was -0.0973 (inactive).

Regarding `O=C(COc1ccccc1)Nc1ccc(N2CCN(C(=O)c3cccs3)CC2)cc1`, the B-score is -0.916 (inactive).

On to `CCOC(=O)N1CCN(C(=O)c2ccccc2N(Cc2ccccc2)S(=O)(=O)c2ccc(OC)cc2)CC1`, for which the B-score is 2.44 (inactive).

Consider `CC(C)OCCCNC(=O)C1CC(=O)N(C2CCCCCCC2)C1` (configuration not stated), for which the B-score was -0.488 (inactive).

As for `CCC(C)(C)NC(=O)C(c1ccccn1)N(C(=O)c1csnn1)c1ccccc1` (configuration not stated), the B-score is 0.633 (inactive).

For the molecule `O=C(CN1C(=O)NC2(CCCC2)C1=O)NCC1CCCO1` (configuration not stated), the B-score was 0.00667 (inactive).

Take `COc1ccc(C(=O)N2CC3(C)CC2CC(C)(C)C3)cc1OC` (configuration not stated): the B-score was 0.464 (inactive).

As for `COC(=O)C[n+]1cccc2ccccc21`, the B-score is -4.33 (active).

In the case of `Cn1cnc(S(=O)(=O)Nc2ccc3c(c2)OCCO3)c1`, the B-score is 1.18 (inactive).

For the molecule `FC(F)(F)c1cccc(Cc2noc(CN3CCC(N4CCCCC4)CC3)n2)c1`, the B-score is -0.1 (inactive).

Regarding `O=C(C(Cl)Cl)N1CCN(c2ccccn2)CC1`, the B-score is 0.591 (inactive).

`COc1ccc([N+](=O)[O-])cc1N(CC(O)CN(CC(C)C)CC(C)C)S(=O)(=O)c1ccc(C)cc1` (configuration not stated): the B-score was -3.76 (active).

On to `CC(=O)Nc1ccc(S(=O)(=O)N(C)c2ccc(OCC(=O)OCC(=O)N3CCCCC3)cc2)cc1`, for which the B-score is 0.712 (inactive).

Turning to `Cc1cc(NC(=O)OC(C)C)ccc1-c1ccc(NC(=O)OC(C)C)cc1C`, the B-score was 0.938 (inactive).

As for `CCN(CC)S(=O)(=O)c1ccc(Cl)c(NC(=O)c2ccncc2)c1`, the B-score is -0.305 (inactive).

With `O=C(/C=C/c1ccccc1[N+](=O)[O-])OC1CCCCC1=O` (configuration not stated), the B-score is 0.69 (inactive).

In the case of `CCN(C(=O)CSc1nc2ccccc2n1CC)C1CCS(=O)(=O)C1` (configuration not stated), the B-score is -1.63 (inactive).

As to `Cc1cccc(N2CCN(C(c3ccc(N(C)C)cc3)c3nnnn3C(C)(C)C)CC2)c1C` (configuration not stated), the B-score is -2.94 (active).

Consider `CCOCCCNCc1cc(Br)ccc1OCC`, for which the B-score was -0.61 (inactive).

`CCOc1cccc(C(=O)Nc2nnc(-c3cccs3)s2)c1`: the B-score is 1.45 (inactive).

Regarding `Cc1ccc(S(=O)(=O)NCC(=O)N2CCN(c3ccccn3)CC2)cc1`, the B-score was 0.248 (inactive).

With `N=c1n(CCc2ccccc2)c2ccccc2n1Cc1ccccc1F`, the B-score is -3.48 (active).

Take `C[C@H](NC(=O)c1ccccc1Cl)C(=O)OCCOc1cccc(Cl)c1`: the B-score is 0.0242 (inactive).

Consider `Cc1nc2ccccc2cc1C(=O)N/N=C/c1ccc([N+](=O)[O-])cc1`, for which the B-score was -0.145 (inactive).

Regarding `COc1ccc(-c2ccc(CNCCCN3CCOCC3)o2)cc1Cl`, the B-score is -0.161 (inactive).

On to `CCN(CC)C(=O)CN(c1cccc(OC)c1)S(=O)(=O)c1ccc(C)cc1`, for which the B-score was 0.523 (inactive).

For `COc1cccc(CC2(CO)CCCN(CC3=Cc4cc(OC)ccc4OC3)C2)c1` (configuration not stated), the B-score is -0.447 (inactive).

With `O=C(Nc1nc2ccc([N+](=O)[O-])cc2s1)c1ccc(S(=O)(=O)N2CCCc3ccccc32)cc1`, the B-score is -2.44 (inactive).

On to `Cc1cccc(N(CC(O)CN(C)C)S(=O)(=O)c2ccccc2)c1` (configuration not stated), for which the B-score is 0.476 (inactive).

With `Cc1cccc(-n2c(C)cc(/C=N/NC(N)=S)c2C)c1`, the B-score is 2.21 (inactive).

Regarding `CCOC(=O)C(NC(C)=O)C(=O)Nc1ccc(OC)cc1` (configuration not stated), the B-score is 2.1 (inactive).

Consider `O=C(Cn1ncc(N2CCCC2)c(Br)c1=O)c1ccc(Cl)cc1`, for which the B-score is -0.342 (inactive).

On to `CCCCc1nc(NCc2ccccc2)c(C#N)c2c1CCCC2`, for which the B-score is 0.19 (inactive).

As to `Cc1cccn2c(=O)c3cc(C(=O)N4COCC4(C)C)n(C)c3nc12`, the B-score was -4.56 (active).

Take `CSc1cccc(NC(=S)N(C(C)C)C(C)c2ccccn2)c1` (configuration not stated): the B-score is -0.872 (inactive).

Regarding `C=CCc1ccc(OCC(O)CN2CCN(Cc3ccccc3)CC2)c(OC)c1` (configuration not stated), the B-score was -1.83 (inactive).

With `COc1ccc(C2=CC(c3cccc(OC)c3)n3nnnc3N2)cc1` (configuration not stated), the B-score was -4.22 (active).

`CCOC(=O)Cc1csc(NC(=O)CSc2nnc(-c3cccnc3)n2Cc2ccco2)n1`: the B-score is 0.0388 (inactive).

In the case of `CN(C)/C=C/C(=O)c1cnc2sccn2c1=O`, the B-score was -0.835 (inactive).

Take `CC1(C)C=C2[C@H]3CC[C@@H]4[C@@]5(C)CCC(=O)C(C)(C)[C@@H]5CC[C@@]4(C)[C@]3(C)CC[C@@]2(C(=O)O)CC1`: the B-score is 3.78 (active).

As for `CC(=O)Nc1ccc(NC(=O)CSc2nnc(COc3ccccc3C)n2CC2CCCO2)cc1` (configuration not stated), the B-score is -0.134 (inactive).

Take `COc1ccc(C(C)=O)cc1CSc1nc2nc(C)cc(C)n2n1`: the B-score is 1.28 (inactive).

Regarding `CCC(CC)c1nnc(NC(=O)c2nn(C)c(=O)c3ccccc23)s1`, the B-score is -0.146 (inactive).

In the case of `Cc1cccc(Oc2c([N+](=O)[O-])c(=O)n(C)c3ccccc23)c1`, the B-score was -2.67 (active).

Turning to `c1ccc(-n2nnnc2-c2cccnc2)cc1`, the B-score was 0.982 (inactive).

For the molecule `O=C(NC(Nc1nc2ccc([N+](=O)[O-])cc2s1)(C(F)(F)F)C(F)(F)F)c1ccccc1`, the B-score was -4.53 (active).

Turning to `COc1cc(NC(=O)COC(=O)c2cnc(C)cn2)c(C)cc1[N+](=O)[O-]`, the B-score was -0.377 (inactive).

As for `Cc1ccc(N2C(=O)SC(N(CC(=O)O)c3ccc(C)cc3)C2=O)cc1` (configuration not stated), the B-score was 0.244 (inactive).

With `COc1ccc2[nH]c(=O)c(CN(Cc3nnnn3CCc3ccccc3)CC3CCCO3)cc2c1` (configuration not stated), the B-score was -1.17 (inactive).

Turning to `Cc1ccc(C(=O)N/C(=C\c2ccco2)C(=O)NC2CCS(=O)(=O)C2)cc1` (configuration not stated), the B-score is 0.484 (inactive).

Take `COc1cccc(CC(=O)N2CCCC(CCC(=O)N3CCN(c4ccccn4)CC3)C2)c1` (configuration not stated): the B-score is 0.339 (inactive).

Take `O=C(NCc1ccc(Cl)cc1)NCc1ccc(Cl)cc1`: the B-score is -0.951 (inactive).

As to `CC(C)CCN1CCN(C/C=C/c2ccco2)CC1CCO` (configuration not stated), the B-score was 0.0943 (inactive).

On to `COc1cc2c(cc1OC)C(/C=C/c1ccco1)=NCC2`, for which the B-score was -7.44 (active).

As to `O=C(Nc1ccccc1F)c1ccccc1-c1ccc(C(F)(F)F)cc1`, the B-score is 0.0696 (inactive).

Regarding `COc1cccc(NC(=S)N(Cc2ccc(C)cc2)Cc2ccccn2)c1`, the B-score was 0.0921 (inactive).

Consider `CN1CCN(CC(=O)Nc2cccc([N+](=O)[O-])c2)CC1`, for which the B-score is 0.51 (inactive).

On to `COc1cc(NC(=S)NCc2ccc(S(N)(=O)=O)cc2)cc(OC)c1`, for which the B-score is 2.23 (inactive).

On to `O=C(c1ccc2c(c1)C(=O)N(c1ccc(Cl)cc1)C2=O)N1CCN(c2ccccn2)CC1`, for which the B-score is 0.202 (inactive).

For the molecule `O=C(Nc1ccc(N2CCOCC2)cc1)c1ccc(-c2ccccc2[N+](=O)[O-])o1`, the B-score was 3.49 (active).

For the molecule `Nc1ccccc1SC(C[N+](=O)[O-])c1ccccc1` (configuration not stated), the B-score is -8.64 (active).

Consider `CCCCCCCCCCOC(=O)C[N+](C)(C)CC1CCCCC1O` (configuration not stated), for which the B-score is -1.79 (active).

Regarding `NC1=NC(=O)C(Cc2cccc(Cl)c2)S1` (configuration not stated), the B-score is -2.18 (inactive).

With `O=C(Nc1ncccn1)c1cccs1`, the B-score is 0.282 (inactive).

With `CCN(CC)CC1(O)CCN(C(=O)c2ccc(Cl)c(Cl)c2)CC1`, the B-score is 0.898 (inactive).

Take `Cc1ccc(-n2[nH]c(C)c(/C=N/N3C(=O)c4cccc5cccc(c45)C3=O)c2=O)cc1`: the B-score is 3.89 (active).

As for `COc1cc2c(cc1OC)CN(C(=O)c1cc(=O)c3ccccc3o1)CC2`, the B-score was 2.64 (inactive).

Consider `C(=N\N1CCN(c2ccccn2)CC1)/C1=C(N2CCOCC2)C(=C/c2ccccc2)/CC1`, for which the B-score was -0.00313 (inactive).

`CN(C)c1ccc2c(=O)[nH][nH]c(=O)c2c1`: the B-score was 0.291 (inactive).

As to `COc1cc2c(cc1O)C(SC)=NC(C)(C)C2`, the B-score was -6.55 (active).

As for `Cc1ccc(OCC(=O)NNC(=S)NCc2ccccc2)cc1`, the B-score was 0.804 (inactive).

Take `O=C1Nc2ccc(Br)cc2/C1=N/N=C/C1=C(N2CCOCC2)C(=C\c2ccccc2)/CC1`: the B-score is 1.2 (inactive).

On to `CCOC(=O)NC(=O)/C(C#N)=C\c1ccccc1`, for which the B-score was -1.48 (inactive).

For the molecule `C/C(Cc1ccccc1)=N\NC(=O)CNC(=O)c1ccccc1Cl`, the B-score is 0.223 (inactive).

Turning to `O=c1[nH]n2c(-c3ccccc3)nc(O)c2c2ccccc12`, the B-score is 2.45 (inactive).

Regarding `Cc1nnnn1/C(=C\c1ccccc1)C(=O)OCC(=O)N1CC2(C)CC1CC(C)(C)C2` (configuration not stated), the B-score was -5.08 (active).

For `O=C(NCCCN1CCOCC1)c1ccccc1NS(=O)(=O)c1ccc(F)cc1`, the B-score was 0.243 (inactive).

Turning to `CCC1CCCCN1S(=O)(=O)Cc1ccccc1Cl` (configuration not stated), the B-score was -1.11 (inactive).

As for `COc1ccc(C(=O)NC2CCN(C(=S)Nc3ccccc3)CC2)cc1`, the B-score was 0.59 (inactive).

With `Cc1ccc(CNC(=O)C2CC(=O)N(C3CCCCCCC3)C2)cc1` (configuration not stated), the B-score is -2.38 (active).

For the molecule `CCOC(=O)C(C)Oc1cccc2c(=O)n(CC(=O)NCCc3ccc(OC)c(OC)c3)ccc12` (configuration not stated), the B-score is -0.831 (inactive).

Turning to `CCn1c(=N)c(C(=O)NCCCOC)cc2c(=O)n3cccc(C)c3nc21`, the B-score was -1.26 (inactive).

On to `CN(/C(=N/S(=O)(=O)c1cccs1)c1ccccc1)c1ccc(O)cc1`, for which the B-score was 0.111 (inactive).

Take `COc1ccc(CCNC(=O)CCCCn2c(=O)[nH]c3ccccc3c2=O)cc1OC`: the B-score was 0.342 (inactive).

With `CCOc1cc(/C=C(/C#N)c2ccc(Cl)cc2)cc(Cl)c1OCC(=O)O`, the B-score was 1.07 (inactive).

In the case of `COc1ccc(NC(=S)Nc2ccc(S(N)(=O)=O)cc2)c(C)c1`, the B-score was 0.982 (inactive).

For `COc1ccccc1-n1ccnc1SCC(=O)NC(C)(C)C`, the B-score is -0.243 (inactive).

As for `COc1ccc(CC(NC(C)=O)C(=O)NC2CCN(C(=O)c3ccc(OC)c(OC)c3)CC2)cc1OC` (configuration not stated), the B-score was -0.592 (inactive).

For `Cc1noc(COc2ccccc2OCC(O)CNC(C)(C)C)n1` (configuration not stated), the B-score is -0.0138 (inactive).

`c1ccc2c(c1)CSc1sccc1C2=C1CCNCC1`: the B-score was -2.98 (active).

On to `O=C(O)CCC(=O)Nc1nc2ccc([N+](=O)[O-])cc2s1`, for which the B-score is 0.0361 (inactive).

On to `CCC(C)NC(=O)Cn1nc(C(F)(F)F)c2c1CCC2` (configuration not stated), for which the B-score was -0.0332 (inactive).

In the case of `CC(=O)Nc1nc2ccccc2n1Cc1ccc(C)cc1`, the B-score was -0.122 (inactive).

Consider `S=c1[nH]nc(-c2ccccc2)n1/N=C/c1c[nH]c2ccccc12`, for which the B-score was 1.36 (inactive).

In the case of `Cc1cc(/C=N/NC(N)=O)c(C)n1C1CCCCC1`, the B-score was 3.24 (active).
